Measurements from PubChem BioAssay AID1721 (National Center for Advancing Translational Sciences (NCATS), 2009).
About 1,100 (0.38%) of roughly 290,000 compounds were called active. Calls come from the whole dose curve; as a rule, active = well fitted inhibition curve with a large enough effect; inconclusive = small, poorly fitted or top-dose-only effect, or another doubt; inactive = no such curve, though single readings can be large or run the other way. The list comes from a sample in which actives are over-represented; it also holds similar structures and randomly drawn compounds. Where a call stands in place of a potency, no number is given.

biological target: Pyruvate kinase (Leishmania mexicana) (UniProt Q27686); experiment: qHTS Assay for Inhibitors of Leishmania Mexicana Pyruvate Kinase (LmPK); details: purified LmPK, Kinase-Glo ATP luminescence, 1 h; series mostly up to 57.5 µM
Sequence (Q27686 whole entry, looked up): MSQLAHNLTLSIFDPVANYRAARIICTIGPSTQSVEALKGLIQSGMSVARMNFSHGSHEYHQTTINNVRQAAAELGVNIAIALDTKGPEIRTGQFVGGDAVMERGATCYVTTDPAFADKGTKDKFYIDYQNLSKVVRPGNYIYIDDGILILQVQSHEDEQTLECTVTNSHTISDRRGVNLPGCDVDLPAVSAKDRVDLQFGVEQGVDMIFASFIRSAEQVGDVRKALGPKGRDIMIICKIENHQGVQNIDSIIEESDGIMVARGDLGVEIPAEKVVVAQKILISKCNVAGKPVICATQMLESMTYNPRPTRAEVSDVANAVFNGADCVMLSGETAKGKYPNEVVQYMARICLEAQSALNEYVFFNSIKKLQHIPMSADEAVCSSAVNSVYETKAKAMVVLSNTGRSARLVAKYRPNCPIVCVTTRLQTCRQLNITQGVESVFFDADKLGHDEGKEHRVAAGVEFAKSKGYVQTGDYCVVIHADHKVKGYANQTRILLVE
Source text: NIH Chemical Genomics Center [NCGC] Malcolm Walkinshaw, Hugh Morgan, Linda Gilmore University of Edinburgh, UK MLPCN Grant: 1 R03 MH085697-01 NCGC Assay Overview: Pyruvate kinase (L. Mexicana) (LmPK) enzyme was supplied as a highly purified (>95% pure) sulphate-free preparation from University of Edinburgh, UK and assayed for its ability to generate ATP from ADP using phosphoenolpyruvate (PEP) as a substrate. ATP generation was detected in a coupled reaction by luciferase-mediated luminescence, an ATP-dependent process. […] The enzyme was assayed at an intermediate level of activity to screen for both inhibitors and activators.
NCGC Assay Protocol Summary: Three uL of enzyme mix (kept on ice) in assay buffer (50 mM Imidazole pH7.2, 50 mM KCl, 7 mM MgCl2, 0.01% Tween 20, 0.05% BSA) containing PEP (0.5 mM final concentration) and LmPK (0.1 nM final concentration) was dispensed into white solid bottom 1,536 well microtiter plates. 23 nL of compound were delivered by a pin tool and 1 uL of ADP mix in assay buffer (r.t; 0.1 mM final ADP concentration) was added. Plates were incubated at room temperature for 1 hour. Two uL of detection mix (Kinase-Glo, Promega; at 4 degree Celsius protected from light) was added and luminescence read by a ViewLux (Perkin Elmer) at 1 second exposure/plate. Data were normalized to the uninhibited and AC100 inhibition (no enzyme). To monitor activation, the first column contained a five-fold concentration of LmPK (0.5 nM).
Potency is the fitted concentration of half-maximal effect.

SMILES | Potency | activity change, negative = inhibition
O=C(NCc1ccccc1Cl)C1CCN(c2ncnc3c2nc2n3CCCCC2)CC1 | inactive | 
Cc1onc(C(=O)Nc2ccc3c(c2)OCO3)c1[N+](=O)[O-] | inactive | 
Nc1ncc(-c2cc3ccccc3oc2=O)s1 | 11.2 µM (active) | 
CC(C)CC(=O)NC(=S)NNC(=O)c1cccc([N+](=O)[O-])c1 | inactive | 
CCOc1ccc(NC(=O)COc2ccc(S(=O)(=O)N3CCCC3)cc2)cc1 | inactive | 
O=c1oc2ccccc2cc1-c1csc(Nc2ccc(O)cc2)n1 | inactive | 
COc1ccc2oc(=O)c(C(=O)N3CCCC3)cc2c1 | inactive | 
CC(C)N(C(=O)c1ccc(-c2ccccc2F)cc1)C(C)C | inactive | 
COc1ccc(C(=O)Nc2ccc(F)cc2F)cc1 | 14.1 µM (active) | 
COc1ccccc1C(=O)NC(=S)Nc1ccccc1N1CCCCC1 | inactive | 
CCN(CC)S(=O)(=O)c1ccc(-c2cn3ccc(C)cc3n2)cc1 | inactive | 
COc1nc(-c2ccc(Cl)cc2)ccc1-c1noc(-c2cccs2)n1 | inactive | 
CC1CCC2CCCCC2N1C(=O)c1cc([N+](=O)[O-])cc([N+](=O)[O-])c1 (stereo unspecified) | inactive | 
CN1CCN(C(=O)C(=O)c2cn(CC(=O)N3CCCC3)c3ccccc23)CC1 | inactive | 
COc1ccc(NC(=O)c2cc(-c3ccc(C)cc3)on2)cc1 | inactive | 
c1c2c(cc3sc(N4CCCCC4)nc13)OCCO2 | 6.31 µM (active) | 

SMILES | Potency | activity change, negative = inhibition
CCCCCCCC1=Cc2ccc(F)cc2C(C(C(=O)OC)C(=O)OC)N1C(=O)OC (stereo unspecified) |  | -1.7% [at 11.5 µM] (inactive)
OC(c1nc2ccccc2[nH]1)C(O)C(O)C(O)c1nc2ccccc2[nH]1 (stereo unspecified) | inactive | 
C[C@H]1Cc2c(-c3ccccc3)nc3c(c2CO1)CN(S(=O)(=O)c1ccc(Cl)c2nonc12)CC3 |  | 1.27% [at 11.5 µM] (inactive)
COc1ccc(NS(=O)(=O)c2ccc3oc(SCC(N)=O)nc3c2)cc1 | inactive | 
O=C(Nc1ccccc1)c1ccc2c(c1)OCCCO2 | inactive | 
CCCS(=O)(=O)N1CCN=C1SCc1cccc(F)c1 | inactive | 
COc1ccc(C(=O)O/N=C(\N)c2ccccn2)cc1[N+](=O)[O-] | inactive | 
COCCCNC(=S)NC(=O)c1ccc([N+](=O)[O-])cc1 | inactive | 
C=CCOc1ccc(C(=O)Nc2ccccc2C(=O)N2CCCC2)cc1 | inactive | 
C[C@H]1Cc2c(COc3ccccc3)nc3c(c2CO1)CN(C(=O)NCc1ccco1)CC3 |  | 4.14% [at 11.5 µM] (inactive)
CC1(C)Cc2c(sc(NC(=O)C(=O)N3CCOCC3)c2C#N)CO1 | inactive | 
Cc1cc2c(c(=O)n1Cc1ccccc1)C1O[C@](CCCCN3C(=O)c4ccccc4C3=O)(Cc3ccccc31)O2 |  | -8.6% [at 11.5 µM] (inactive)
Clc1ccc(-c2cc(-c3ccccn3)on2)c(Cl)c1 | 15.8 µM (active) | 
COc1ccc(-c2cn3ccc(C)cc3n2)cc1 | 8.91 µM (active) | 
CN(C)C(=O)Cn1c(=O)n(S(=O)(=O)c2ccccc2)c2ccccc21 | inactive | 
